# In the supplement of paper PMC6607015:
# Structures can show the parent of a compound that is named as a salt.
# Assays:
# Details in all cases: compound concentration in added solution (µM; 5 µl added to 20 µl cells): 10; 18 h
# [1] = tested on: A431; experiment: LBPA endosome anti-LBPA integrated intensity (sum per cell), Z-score; higher = more LBPA staining
# Method in brief: (§1)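 Per-cell integrated LBPA or filipin intensity, whole-cell or within LBPA endosomes, is expressed as Z-scores normalised in AcuityXpress. HeLa MZ or A431 cells, 3,500 per well in 20 µl, sat on 5 µl of 10 µM compound solution in duplicate 384-well imaging plates for 18 h. They were then fixed in 4% PFA, stained, imaged in four 20× fields per well and segmented using MetaXpress.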
# [2] = tested on: HeLa MZ; experiment: as above
# Method in brief: as §1
# [3] = tested on: A431; experiment: whole-cell filipin (free cholesterol) integrated intensity, Z-score; higher = more cholesterol staining
# Method in brief: as §1
# [4] = tested on: HeLa MZ; experiment: as above
# Method in brief: as §1
# [5] = tested on: A431; experiment: filipin (cholesterol) integrated intensity within LBPA endosomes, Z-score; higher = more cholesterol in LBPA endosomes
# Method in brief: as §1
# [6] = tested on: HeLa MZ; experiment: as above
# Method in brief: as §1
SMILES,LBPA endosome anti-LBPA integrated intensity (z-score) [1],LBPA endosome anti-LBPA integrated intensity (z-score) [2],whole-cell filipin (z-score) [3],whole-cell filipin (z-score) [4],filipin (z-score) [5],filipin (z-score) [6]
COc1nc(C)nc(Cl)c1NC1=NCCN1 [Moxonidine],-0.127,0.511,-0.0575,-0.203,-0.176,-0.384
CCCCN(CCCC)CCC(O)c1cc2c(Cl)cc(Cl)cc2c2cc(C(F)(F)F)ccc12 (stereo not drawn) [Halofantrine hydrochloride],1.7,-0.119,1.07,-0.0402,1.04,0.413
CCCCOC(=O)c1ccc(N)cc1 [Butamben],-0.33,0.449,-0.437,-0.221,-0.356,-0.552
CCCN(CCC)C(=O)C(CCC(=O)O)NC(=O)c1ccccc1 (stereo not drawn) [Proglumide],-0.629,-1.36,-1.22,-0.766,-0.53,-0.607
NS(=O)(=O)c1cc2c(cc1Cl)NC(C(Cl)Cl)NS2(=O)=O (stereo not drawn) [Trichlormethiazide],-0.262,0.0655,-0.129,-0.0923,-0.393,-0.381
CNCCCN1c2ccccc2CCc2ccccc21 [Desipramine hydrochloride],2.09,0.947,1.99,0.636,2.34,2.58
C=C1/C(=C\C=C2/CCC[C@]3(C)[C@@H]([C@H](C)/C=C/[C@@H](O)C4CC4)CC[C@@H]23)C[C@@H](O)C[C@@H]1O [Calcipotriene],0.563,1.43,0.734,0.316,0.659,0.179
O=C(OCC(O)CO)c1ccccc1Nc1ccnc2cc(Cl)ccc12 (stereo not drawn) [Glafenine hydrochloride],0.592,1.9,-1,-1.18,-0.297,0.0497
Nc1ccc(O)c(C(=O)O)c1 [Mesalamine],-0.0986,0.304,0.385,0.263,-0.341,-0.247
N[C@@H](C(=O)N[C@@H]1C(=O)N2C(C(=O)O)=C(Cl)CC[C@H]12)c1ccccc1 [Loracarbef],-0.535,-0.139,-0.847,-0.304,-0.553,-0.73
C[C@H]1c2cccc(O)c2C(=O)C2=C(O)[C@]3(O)C(=O)C(C(N)=O)=C(O)[C@@H](N(C)C)[C@@H]3[C@@H](O)[C@@H]21 [Doxycycline hydrochloride],-0.633,-1.71,-0.0102,-0.552,-0.531,-0.743
O=C1Nc2ccc(Cl)cc2[C@@](C#CC2CC2)(C(F)(F)F)O1 [Efavirenz],-0.71,-0.896,-0.938,-0.668,-0.569,-0.836
O=C(Cn1ccnc1[N+](=O)[O-])NCCO [Etanidazole],-0.499,-0.402,-0.226,0.609,-0.413,-0.325
C[C@@H]1NC(=O)NC1=O [Methylhydantoin-5-(L)],-0.307,0.559,-0.263,-0.142,-0.411,-0.338
C[C@@H](c1ncncc1F)[C@](O)(Cn1cncn1)c1ccc(F)cc1F [Voriconazole],-0.526,-0.198,-0.573,-0.527,-0.605,-0.411
Cc1ccc(/C(=C\CN2CCCC2)c2ccccn2)cc1 [Triprolidine hydrochloride],-0.168,0.494,-0.873,-0.689,-0.378,-0.0781
COc1c2occc2c(OC)c2c(=O)cc(C)oc12 [Khellin],-0.364,-0.599,-0.787,-0.817,-0.439,-0.439
CC(=O)O[C@]1(C(C)=O)CC[C@H]2[C@@H]3C=C(C)C4=CC(=O)CC[C@]4(C)[C@H]3CC[C@@]21C [Megestrol acetate],-0.482,-1.05,-0.244,0.402,-0.317,-0.342
c1cnc(N2CCN(Cc3ccc4c(c3)OCO4)CC2)nc1 [Piribedil hydrochloride],0.161,1.95,0.544,1.93,-0.00283,1.55
CO[C@@]1(NC(=O)Cc2cccs2)C(=O)N2C(C(=O)O)=C(COC(N)=O)CS[C@@H]21 [Cefoxitin sodium salt],-0.479,0.482,-0.426,-0.439,-0.487,-0.515
Cc1cccc(C)c1NC(=O)C1CCCCN1C (stereo not drawn) [Mepivacaine hydrochloride],-0.256,0.0426,0.297,0.327,-0.328,-0.202
COc1c(N2C[C@@H]3CCCN[C@@H]3C2)c(F)cc2c(=O)c(C(=O)O)cn(C3CC3)c12 [Moxifloxacin],-0.595,-1.37,-0.138,-0.0544,-0.469,-0.207
Cn1cnc2c1c(=O)[nH]c(=O)n2C [Theobromine],-0.566,-1.37,-0.361,-0.586,-0.492,-0.483
CCCCNc1c(C(=O)OCC)c(C)nc2c1cnn2CC [Tracazolate hydrochloride],0.273,1.37,0.113,1.2,0.00245,0.287

SMILES,LBPA endosome anti-LBPA integrated intensity (z-score) [1],LBPA endosome anti-LBPA integrated intensity (z-score) [2],whole-cell filipin (z-score) [3],whole-cell filipin (z-score) [4],filipin (z-score) [5],filipin (z-score) [6]
CN(C)CCCC1(c2ccc(F)cc2)OCc2cc(C#N)ccc21 (stereo not drawn) [Citalopram Hydrobromide],-0.329,1.58,0.204,0.212,-0.352,0.534
CN1CCN(c2c(F)cc3c(=O)c(C(=O)O)cn(CCF)c3c2F)CC1 [Fleroxacin],-0.492,-0.0484,-0.0639,0.23,-0.354,-0.239
OCCN1CCN(CCCN2c3ccccc3Sc3ccc(Cl)cc32)CC1 [Perphenazine],3.24,0.966,-0.472,-0.434,2.14,2.73
CCc1cccc2c3c([nH]c12)C(CC)(CC(=O)O)OCC3 (stereo not drawn) [Etodolac],-0.65,-1.97,-0.842,-0.545,-0.553,-0.628
C#C[C@]1(O)CC[C@H]2[C@@H]3CCC4=CC(=O)CC[C@@H]4[C@H]3CC[C@@]21C [Norethindrone],-0.462,-0.0403,-0.665,-0.306,-0.425,-0.487
CC(=O)CC(c1ccc([N+](=O)[O-])cc1)c1c(O)c2ccccc2oc1=O (stereo not drawn) [Acenocoumarol],-0.507,-0.33,-0.704,-0.387,-0.49,-0.482
CCOCCn1c(N2CCCN(C)CC2)nc2ccccc21 [Emedastine],-0.464,0.747,-0.629,-0.502,-0.536,-0.461
C=C[C@H]1CN2CC[C@H]1C[C@@H]2[C@@H](O)c1ccnc2ccc(OC)cc12 [Quinidine hydrochloride monohydrate],0.635,0.796,0.722,-0.0406,0.638,0.436
CC(C)OC(=O)C(C)(C)Oc1ccc(C(=O)c2ccc(Cl)cc2)cc1 [Fenofibrate],-0.471,-0.341,-0.324,-0.246,-0.435,-0.631
COc1cc(OC)c(C(=O)CCCN2CCCC2)c(OC)c1 [Buflomedil hydrochloride],-0.502,0.473,-0.535,-0.534,-0.503,-0.263
Cc1onc(-c2c(F)cccc2Cl)c1C(=O)N[C@@H]1C(=O)N2[C@@H]1SC(C)(C)[C@@H]2C(=O)O [Flucloxacillin sodium],-0.384,0.147,-0.112,-0.558,-0.348,-0.62
COc1ccc(OC)c(C(O)CNC(=O)CN)c1 (stereo not drawn) [Midodrine hydrochloride],-0.477,-0.609,-0.887,-1.05,-0.605,-0.723
CN(Cc1ccc(C(C)(C)C)cc1)Cc1cccc2ccccc12 [Butenafine Hydrochloride],-0.698,-1.43,-0.644,-0.481,-0.512,-0.793
O=C1CCc2cc(OCCCCc3nnnn3C3CCCCC3)ccc2N1 [Cilostazol],-0.386,-0.0616,-0.68,-0.703,-0.49,-0.5
CC(=O)[C@@]1(O)CC[C@H]2[C@@H]3C[C@H](C)C4=CC(=O)C=C[C@]4(C)[C@@]3(F)[C@@H](O)C[C@@]21C [Fluorometholone],-0.292,-0.618,-0.262,-0.2,-0.289,-0.522
CC(=O)OCC(=O)[C@@]1(O)CC[C@H]2[C@@H]3CCC4=CC(=O)CC[C@]4(C)[C@@]3(F)[C@@H](O)C[C@@]21C [Fludrocortisone acetate],-0.127,-0.216,-0.382,-0.957,-0.321,-0.564
NCCCC[C@H](N[C@@H](CCc1ccccc1)C(=O)O)C(=O)N1CCC[C@H]1C(=O)O [Lisinopril],-0.555,-0.949,-0.886,-0.862,-0.636,-0.71
C=CCOc1ccccc1OCC(O)CNC(C)C (stereo not drawn) [Oxprenolol hydrochloride],-0.0805,0.635,0.289,0.262,-0.232,-0.267
CSc1ccc2c(c1)N(CCC1CCCCN1C)c1ccccc1S2 (stereo not drawn) [Thioridazine hydrochloride],1.04,0.375,-0.796,-0.81,1.25,1.45
C[N+](C)(C)CCCCCC[N+](C)(C)C [Hexamethonium dibromide dihydrate],-0.482,-1.09,-0.483,-0.775,-0.514,-0.624
CN(C)/N=N/c1[nH]cnc1C(N)=O [Dacarbazine],-0.547,-0.605,-0.746,-0.976,-0.487,-0.668
CC(NCCc1ccc(O)cc1)C(O)c1ccc(O)cc1 (stereo not drawn) [Ritodrine hydrochloride],-0.357,0.237,-0.158,-0.199,-0.481,-0.491
CNCCC=C1c2ccccc2C=Cc2ccccc21 [Norcyclobenzaprine],3.26,2.08,1.91,1.02,3.06,3.6
CCc1c(C)[nH]c2c1C(=O)C(CN1CCOCC1)CC2 (stereo not drawn) [Molindone hydrochloride],-0.564,-0.568,-0.123,-0.707,-0.506,-0.344
